# MCF10A rereplic: induces DNA re-replication in MCF 10a normal breast cells. AID 624296. MCF 10A DNA re-replication, Hoechst nuclear intensity, 48 h. 2.9% of 350,000 active. Potency, µM (series often up to 46.1 µM), inactives show at the highest dose activity, positive = re-replication, actives largely listed as activators; further: % of control where 0% means no effect; nearly all actives have a fitted effect of over 50% in size
# SW480 rerep: inducers of DNA re-replication in SW480 colon cancer cells | SW480 DNA re-replication, Hoechst DNA content imaging, 48 h | Potency, µM (doses to about 46.1 µM), inactives show at the highest dose re-replication activation, actives largely listed as activators | 1.8% of 340,000 active; further: % of control where 0% means no effect; nearly all actives have a fitted effect of over 55% in size
#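 Treated cells incubate 48 hr (37 C, 5% CO2), are stained 40 min with Hoechst, and nuclear fluorescence is enumerated; a rise in nuclei with high DNA signal marks re-replication.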
# KB-3-1 tox: kills parental KB-3-1 adenocarcinoma cells; KB-3-1 viability, CellTiter-Glo ATP luminescence, 72 h; Potency, µM (series often up to 46.1 µM), most hits filed as cytotoxic; 1.4% of 400,000 active; AID 1347075; further: on the % scale 0 is the no-effect control and ±100 the full control effect; nearly all actives have a fitted effect of over 60% in size
#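 Cells are dispensed, compounds pinned in, plates held at 37 °C for 72 h, then CellTiter-Glo is added and luminescence read after 10 minutes. Cell line: parental KB-3-1 in phenol-red-free DMEM, 10% FBS.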
# HT1080-NT tox: kills 2HG-producing HT-1080-NT fibrosarcoma cells; HT-1080-NT fibrosarcoma viability, CellTiter-Glo ATP luminescence, 48 h; Potency, µM (titrated, usually from 46.1 µM), for inactives: at the highest dose activity, negative = less viability, actives largely listed as cytotoxic; AID 686970; 1.6% of 360,000 active;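 further: NT is the 2HG producing partner of a matched IDH1 knockdown line; 0% = DMSO-treated cells and -100% = media-only wells without cells; nearly all actives have a fitted effect of over 55% in size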
#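 Fibrosarcoma NT cells, 750 per well in 5% FBS RPMI, were exposed to compound for 48 hours. Viability: CellTiter-Glo luminescence.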
# HT1080 IDH1KD tx: HT-1080 IDH1 knockdown cell toxicity (counter line). HT-1080 IDH1 knockdown viability, ATP luminescence, 48 h. Potency, µM (top dose mostly 46.1 µM), for inactives: top-dose activity, negative = toxicity, usual class: cytotoxic. 2% of 360,000 active;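 further: 0% = DMSO wells and -100% = cell-free medium wells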
#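 Luminescent ATP read-out (CellTiter-Glo, 10 min at room temperature) after 48 h compound exposure at 37 °C gave viability of IDH1-knockdown HT-1080 cells. Activity was normalised to DMSO and cell-free wells, then fitted as concentration-response curves.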
# KB-V1 MDR tox: KB-V1 MDR subline cytotoxicity. Potency, µM (doses to about 46.1 µM), hits mostly cytotoxic. 3.4% of 400,000 active. KB-V1 MDR cells viability, CellTiter-Glo, 72 h; further: on the % scale 0 is the no-effect control and ±100 the full control effect; nearly all actives have a fitted effect of over 60% in size
#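 Cells of the MDR subline KB-V1 are plated, dosed with compound at multiple concentrations, and incubated 72 h at 37 degrees C; CellTiter-Glo is then added and luminescence read after 10 min.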
# Numbers without * were called inactive; i = inactive; ? = inconclusive; / = not tested or not shown; [ ] = dose if it differs, or a comment. Shown are actives, neighbours in structure and some others; about 8% of the full set was active somewhere. The call rests on the fitted dose curve; in most records, active means well fitted curve in the direction sought with a large enough effect; inconclusive means small, poorly fitted or top-dose-only effect, or another doubt; inactive means no such curve, though single readings can be large; an effect the other way counts as inactive or inconclusive. Potency means the concentration at half of the fitted maximal effect.
SMILES,MCF10A rereplic,SW480 rerep,KB-3-1 tox,HT1080-NT tox,HT1080 IDH1KD tx,KB-V1 MDR tox
Cc1ccc(NC(=O)CN2C(=O)NC(C)(c3ccc(Cl)cc3)C2=O)cc1S(=O)(=O)N1CCOCC1 (stereo unspecified),?,?,?,?,13µM*,i
CCn1nnc2cc(C(=O)N3CCC(C(=O)OC)CC3)ccc21,-5.6%,-15.1%,i,5.6%,0.6%,?
Nc1c(C(=O)NCc2ccco2)c2nc3ccccc3nc2n1CCc1ccccc1,1.84µM*,7.31µM*,i,?,-0.2%,?
CCn1cc(CN2CCCC(C(=O)c3ccc(-c4ccccc4)c(F)c3)C2)cn1 (stereo unspecified),33.5%,?,i,?,20.6µM*,i
CCOc1cc(-c2cc(-c3ccc(C)o3)nc(N)c2C#N)ccc1O,?,?,?,?,?,23.1µM*
COc1ccc(Cc2nnc(NC(=O)c3cc(OC)cc(OC)c3)s2)cc1,13µM*,102.3%,i,-22.8%,-26.0%,i
CCCc1cc(N2CCN(C(=O)c3ccco3)CC2)n2c(nc3ccccc32)c1C#N,20.6µM*,?,i,-25.6%,-13.3%,i
COc1cc2c(cc1OC)C(c1cccs1)N(C(=O)C(C)C)CC2 (stereo unspecified),1.2%,3.6%,?,-9.2%,-15.7%,14.1µM*
O=C(OCn1ncc(Cl)c(Cl)c1=O)c1cccc(C(F)(F)F)c1,5.8µM*,5.8µM*,4.61µM*,?,20.6µM*,?
O=Cc1ccc2noc(-c3ccc(Cl)cc3)c2c1,24.8%,?,?,-13.9%,-13.4%,23.1µM*
CN1CCN(C(=O)/C=C/c2cn(-c3ccccc3)nc2-c2ccc3c(c2)OCCO3)CC1,?,?,i,23.1µM*,23.1µM*,i
Cc1ccc(C2CC2c2n[nH]c(=S)n2-c2ccc(Cl)cc2)cc1 (stereo unspecified),90.6%,3.0%,?,-21.2%,?,16.4µM*
CC(C)C(=O)Nc1ncc(Cc2ccccc2Cl)s1,2.7%,0.1%,i,-0.8%,-15.0%,i
Cn1cc(/C=N/NC(=O)c2cccc([N+](=O)[O-])c2)c2ccccc21,9.0%,0.0%,i,?,?,i
COC(=O)[C@@H]1C[C@@]2(O)[C@H](O)[C@H](O)[C@H](O)C[C@H]2N1Cc1cc(F)ccc1F,-2.7%,-5.9%,?,1.2%,0.1%,?
N#CC1=C(N)Oc2c(oc(CO)cc2=O)C1c1ccccc1[N+](=O)[O-] (stereo unspecified),?,5.8µM*,i,5.0%,-1.1%,i
O=C(COc1ccccc1)Nc1ccc(S(=O)(=O)N(Cc2ccccc2)c2ccccc2)cc1,/,/,i,/,/,i
COc1ccc(Cl)cc1N(CC(=O)N/N=C/c1ccc(OC(C)C)cc1)S(=O)(=O)c1ccc(C)c([N+](=O)[O-])c1,-2.1%,-4.4%,i,9.2%,14.8%,i
Clc1ccccc1-c1nc2nc3ccccc3nc2n1-c1ccc2c(c1)OCO2,?,2.2%,i,3.6%,0.0%,9.2µM*
CCCOc1ccc(C(=O)CCC(=O)NNC(=O)c2cccs2)cc1,-2.1%,?,i,2.5%,12.3%,i
O=C(Nc1ccc(Br)cn1)c1cccc2ccccc12,4.11µM*,3.26µM*,i,2.91µM*,5.8µM*,1.03µM*
Cc1ccc2nc(SCC(=O)Nc3cc(C(F)(F)F)ccc3N3CCOCC3)[nH]c2c1,0.581µM*,5.17µM*,0.82µM*,?,1.03µM*,?
COCCNC(=O)c1ccccc1NC(=O)CCSc1ccccc1,1.3µM*,17.5%,i,0.2%,0.5%,?
c1ccc(-c2nc(NCC3CCCO3)c3oc4ccccc4c3n2)cc1 (stereo unspecified),?,-3.6%,i,-14.8%,-4.0%,3.66µM*
CCOC(=O)c1ccccc1NC(=O)COC(=O)C(CC(C)C)NC(N)=O (stereo unspecified),0.92µM*,0.6%,i,1.8%,0.5%,i
SMILES,MCF10A rereplic,SW480 rerep,KB-3-1 tox,HT1080-NT tox,HT1080 IDH1KD tx,KB-V1 MDR tox
Cn1c2ccccc2c(=O)c2c(=O)n(-c3ccccc3)c(-c3ccc(C(C)(C)C)cc3)nc21,?,-25.7%,i,-7.0%,7.7%,i
C[C@H](NC(=O)c1cc2cc(Cl)ccc2n1C)C(=O)N[C@@H](Cc1ccccc1)C(=O)O,1.9%,-13.2%,?,2.2%,5.3%,i
Cc1cc(C(=O)NC2CCCc3c2cnn3-c2cccc(C)c2C)no1 (stereo unspecified),24.1%,-0.1%,1.84µM*,-25.2%,?,?
CN(C)S(=O)(=O)c1ccc(C(=O)Nc2cccc(C(=O)O)c2)cc1,9.0%,-10.8%,i,10.8%,1.0%[9.24 µM],i
CCc1ccccc1NC(=O)c1sc2nc(C)cc(C)c2c1N,?,?,i,-17.2%,-4.4%,?
O=C(CN1C(=O)c2ccccc2Sc2ncccc21)Nc1cccc(C(F)(F)F)c1,/,/,i,/,/,i
CS(=O)(=O)c1cccc(C(=O)Nc2cccc(S(=O)(=O)N3CCCC3)c2)c1,29.8%,-62.7%,i,-20.4%,-15.2%,i
COc1cc(/C=C(\C#N)C(=O)NC2CCCCC2C)ccc1OS(=O)(=O)c1ccc(C)cc1 (stereo unspecified),18.4µM*,?,?,?,?,i
Cc1ccc(C)c(N2N=C(C(=O)Nc3nccs3)CCC2=O)c1,1.5%,-5.9%,i,14.8%,28.2%,i
O=C(C[n+]1cc(-c2ccccc2)n2c1CCC2)N1c2ccccc2Sc2ccccc21,?,3.9%,6.51µM*,0.5%,-22.5%,i
CC12CCC(=O)N1C(C(=O)NNC(=O)c1ccc(F)cc1)CS2 (stereo unspecified),-0.8%,4.2%,i,-6.2%,-9.8%,i
CCOC(=O)N1CCC(NC(=O)CCc2c(C)nc3nc(C)nn3c2C)CC1,-6.4%,-9.1%,i,0.2%,10.7%,i
CCOc1ccc(OCC)c(NC(=O)C2CCCN(S(=O)(=O)c3ccc4c(c3)oc(=O)n4C)C2)c1 (stereo unspecified),/,/,i,/,/,i
CCCc1n[nH]c(=O)c2c1nnn2Cc1ccccc1,-2.3%,4.8%,i,2.1%,-1.7%,i
CCOC(=O)N/N=C\c1ccccc1OC/C=C/c1ccccc1,?,?,i,?,?,i

# From PubChem BioAssay
